An excerpt weighted towards active compounds, which were near 11% of everything screened.
NPR1 antag = human Npr1 receptor antagonism; 76,000 compounds, 1.6% hits; HEK293 hNpr1 GloSensor cGMP, ANP-stimulated luminescence; P16066; Potency, µM (doses to about 46.3 µM), inactives show at the top dose activity change, negative = inhibition, most hits filed as inhibitors; calls by dose curve; also: nearly all actives have a fitted effect of over 60% in size
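HEK293 cells stably expressing human Npr1 and cGMP GloSensor pGS-40F, loaded 2 h with 2% GloSensor reagent, given compound 30 min at room temperature. Luminescence read before and 20 min after 0.1 nM hNppA.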
NIH3T3 tox = kills NIH 3T3 cells; AID 1345082; 94,000 compounds, 4.3% hits; Potency, µM (series often up to 96.7 µM), without a hit: at the top dose activity change, negative = cytotoxicity, usual class: inhibitors; NIH 3T3 viability, CellTiter-Glo ATP luminescence, 48-72 h; also: nearly all actives have a fitted effect of over 55% in size
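NIH 3T3 cells at 400 cells/well received 23 nL of compound by pintool and were incubated 48 or 72 h at 37 °C. Viability was read as ATP-coupled CellTiter-Glo luminescence.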
Luciferase inh = Photinus pyralis luciferase inhibition | P08659 | purified P. pyralis luciferase, luminescence, biochemical | Potency, µM (titrated, usually from 115 µM), most hits filed as inhibitors | 76,000 compounds, 2.5% hits | AID 1347043; also: nearly all actives have a fitted effect of over 65% in size
Target sequence (P08659 whole entry, looked up): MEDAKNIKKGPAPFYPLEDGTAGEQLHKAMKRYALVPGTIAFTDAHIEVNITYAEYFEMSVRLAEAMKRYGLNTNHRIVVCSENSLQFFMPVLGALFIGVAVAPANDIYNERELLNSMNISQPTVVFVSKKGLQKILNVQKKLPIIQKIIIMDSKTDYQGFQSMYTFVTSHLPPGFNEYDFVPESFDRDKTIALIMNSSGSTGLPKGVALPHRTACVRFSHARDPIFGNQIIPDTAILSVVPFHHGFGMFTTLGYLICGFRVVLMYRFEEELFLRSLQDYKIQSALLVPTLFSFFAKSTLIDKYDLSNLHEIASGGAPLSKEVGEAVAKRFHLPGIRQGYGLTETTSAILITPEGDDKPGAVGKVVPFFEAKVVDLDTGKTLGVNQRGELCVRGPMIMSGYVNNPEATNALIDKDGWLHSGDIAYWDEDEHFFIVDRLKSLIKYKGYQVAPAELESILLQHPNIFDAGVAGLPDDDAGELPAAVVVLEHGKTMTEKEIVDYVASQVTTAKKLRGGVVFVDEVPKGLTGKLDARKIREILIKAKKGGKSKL
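Luminescence read by CCD imager after adding enzyme (10nM final) to wells holding compound, titrated in qHTS. Substrates 10uM each D-luciferin and ATP; buffer 50mM Tris acetate pH 7.5, 10mM Mg acetate, Tween-20, BSA.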
HEK293 tox = cytotoxic compounds in HEK 293 cells. HEK 293 viability, ATP luminescence (CellTiter-Glo), 48-72 h. 94,000 compounds, 6.6% hits. Potency, µM (titrated, usually from 115 µM), for the others: top-dose activity change, negative = cytotoxicity, hits mostly inhibitors; also: nearly all actives have a fitted effect of over 60% in size
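Cytotoxicity was scored by loss of ATP-coupled luminescence (CellTiter-Glo) in HEK 293 cells. Compound treatment ran 48 or 72 hr at 37 degree Celsius, 5% CO2, 95% humidity.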
The depositor's hits bear a star; i = inactive; ? = inconclusive; · = no result given; [ ] = remark or other dose. Unless noted, calls follow the shape of the dose curve; as a rule, active = well fitted curve in the direction sought with a large enough effect; inconclusive = small, poorly fitted or top-dose-only effect, or another doubt; inactive = no such curve, though single readings can be large; an effect the other way counts as inactive or inconclusive. % is scaled to controls: 0 for no effect and ±100 for the full control effect; potency is read from the fitted curve at half-maximal effect.

SMILES	NPR1 antag	NIH3T3 tox	Luciferase inh	HEK293 tox
O=[S+]([O-])(NC1CCN(Cc2cccc(-c3ccc(F)c(F)c3)c2)CC1)c1cccc(C(F)(F)F)c1	·	14µM*	·	22µM*
COC(=O)Nc1cc(C2CC2)nn1-c1ccccc1	·	-16%[138 µM]	·	-2%[172 µM]
COc1ccc(C2(C(=O)N(C)Cc3ccc(OC(F)(F)F)cc3)CCOCC2)cc1	·	?	·	50µM*
CC1=C(C(=O)Nc2ccccc2)C(c2cc(C)ccc2C)N2C(CC(=O)NC(C)C)=CSC2=N1 (stereo unspecified)	-26%	?	i	40µM*
Cc1nnc2ccc(N3CCC(NC(=O)Nc4ccccc4)C3)nn12 (stereo unspecified)	·	-19%[138 µM]	·	4%[172 µM]
CC(C)C(=O)NC1CCN(C(=O)c2ccc(-c3cccs3)cc2)CC1	·	?	·	71µM*
O=C(c1ccc(Cl)cc1)N1CCn2c(nn(-c3ccc([N+](=O)[O-])cc3)c2=O)C1	·	i	·	i
C[C@@H](Nc1ccc(-c2nc(CCCc3ccccc3)no2)cn1)C(N)=O	8%	-8%	i	-6%
Cc1oc(-c2ccc(OC(C)C)cc2)nc1Cn1ccn2nc3c(c2c1=O)CCCC3	2%	?	i	8.9µM*
COCCn1cnc2ccc(-c3cccc(O)c3)nc2c1=O	2%[70.6 µM]	22µM*	i	-21%[172 µM]
Cc1cc(C)n(CCC(=O)N2CC(c3noc(COc4ccccc4)n3)C2)n1	·	-24%	·	-15%
Cn1cc(CN2C[C@@H](F)[C@@H](OCc3nc4ccc(C#N)cc4[nH]3)C2)c2ccccc21	?	89µM*	i	89µM*
Cn1ccc(NC(=O)[C@@H]2C[C@H](c3ccc(F)cc3)N(Cc3ccccc3Cl)C2)n1	?	?	i	50µM*
COCCNC(=O)CCc1nc(C2CCCN2C(=O)c2ccccc2)no1 (stereo unspecified)	·	-12%	·	0%
Cc1ccc(C2Cn3cnc(C(=O)N4CCC(C(=O)NCc5cccc(F)c5)CC4)c3CO2)cc1 (stereo unspecified)	-6%	-14%	50µM*	-5%
Cc1oc2ccn(Cc3ccc(F)cc3)c(=O)c2c1C(=O)NC1CCCCCC1	-28%	?	i	35µM*
O=C(c1cccc(Cl)c1)N1CCC(C(=O)N2CCC(c3nc4ncccc4[nH]3)CC2)CC1	·	-21%	·	?
CC[C@H]1CN(C(=O)c2ccccc2)CC[C@H]1CC(=O)NCc1ccc(F)cc1	1%[70.6 µM]	-28%[174 µM]	i	?
O=C(CN1C(=O)C2(CCCCC2)C1c1ccccc1)N1CCOCC1 (stereo unspecified)	·	?	·	-18%
CN(C)CC(=O)N1CC(F)(F)C[C@H]1c1nc(C2CC2)no1	2%	i	i	i
COc1ccc(NC(=O)Cn2c(-c3ccccc3)nc(C)c(CCO)c2=O)cc1Cl	-24%	?	i	25µM*
COc1ccc(-c2ccc(C(=O)N3CCC(C#N)CC3)cc2)nn1	·	-25%[138 µM]	·	?
Cc1ccc(-c2cnc([C@@H]3COCCN3CC3CC3)[nH]2)cc1	3%[70.6 µM]	-19%[174 µM]	i	63µM*
Cc1nn(-c2ccccc2)c2c1C(C)N(C1CCN(C(=O)c3cccc(Cl)c3)C1)C2=O (stereo unspecified)	·	32µM*	·	22µM*
Cn1nc(C(=O)NCc2cccnc2)c2c1CN(C(=O)COc1ccccc1)C2	·	-16%	·	-15%
CN(C)CCNC(=O)Cc1c[nH]c2ncc(-c3ccccc3)cc12	-11%[70.6 µM]	?	i	112µM*
CC(C)C[C@@H]1N[C@H](C(=O)N2CCOCC2)Cc2cn(Cc3cccnc3)c3cccc1c23	-12%[70.6 µM]	-15%[138 µM]	i	-26%[172 µM]
COCCNC[C@@H]1C=C(C)[C@H](Cc2nnc(-c3ccc(N(C)C)cc3)o2)C[C@H]1C(C)C	-1%[70.6 µM]	40µM*	i	25µM*
Cc1ccc(-c2ncc(NC(=O)c3cccs3)cn2)cc1	-2%	i	?	0%
COc1ccc(-c2noc([C@@H]3C[C@@H](O)CN3Cc3ccc(CO)o3)n2)cc1	?	-27%[174 µM]	?	-21%[172 µM]

Screening results from PubChem.
